Compounds without any hit were thinned out: in the full panel of roughly 83,000, 20% have a hit.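 Compound tested at a single concentration for 48 hours in 96-well plates; a percent growth value below 10 was scored as active.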 Unmarked numbers belong to inactive results. Active and inactive are the calls of the source.
Key:
Experiment in all cases: NCI-60 one-dose screen, 48 h (100 = growth as untreated, 0 = no growth, -100 = all killed)
Conditions in all cases: 10 µM
[1] = system: HCT-15 colon
[2] = system: HT29 colon
[3] = system: SNB-75 CNS
[4] = system: SNB-19 CNS
[5] = system: U251 CNS
[6] = system: PC-3 prostate
[7] = system: SK-MEL-5 melanoma
[8] = system: UACC-62 melanoma
[9] = system: LOX IMVI melanoma
[10] = system: SK-MEL-28 melanoma

Row | SMILES | growth [1] | growth [2] | growth [3] | growth [4] | growth [5] | growth [6] | growth [7] | growth [8] | growth [9] | growth [10]
1 | CC(C)(C)c1ccc(S(=O)(=O)Oc2ccc(NC(=O)C3CCCCC3)cc2)cc1 | 36.8% | 44.9% | 80.1% | 49.2% | 43.9% | 22.3% | 26.3% | 31.1% | 48.7% | 66.8%
2 | C=CCN(CC=C)C(=O)[C@H](CC)[C@@H]1CC[C@@H](C)[C@@H]([C@H](C)[C@@H](O)[C@@H](C)C(=O)[C@H](CC)C2O[C@]3(C=C[C@@H](O)[C@]4(CC[C@@](C)([C@H]5CC[C@](O)(CC)[C@H](C)O5)O4)O3)[C@H](C)C[C@@H]2C)O1 (stereo not given in full) | 4.64% (active) | 9.13% (active) | -7.45% (active) | 14.2% | 18.9% | 2.56% (active) | -85.2% (active) | 14.3% | 17% | 33.9%
3 | O=C(N/N=C/c1ccc(Cl)cc1)c1ccccc1Nc1cccc(C(F)(F)F)c1 | 79.1% | 75.8% | 78.7% | 88.4% | 72% | 71.6% | 34% | 76.4% | 83.7% | 79.8%
4 | Cc1c(O)c(=O)ccn1C1CCC(CC2CCC(n3ccc(=O)c(O)c3C)CC2)CC1 (stereo not given) | 18.9% | 33.8% | 21.1% | 30.2% | 30.2% | 41.7% | 29.2% | 14.6% | 25% | 49.4%
5 | CC(=O)N[C@H](C(=O)N[C@@H](CCCNC(=N)N)C(=O)N[C@@H](CCCCN)C(=O)N[C@@H](CCCNC(=N)N)C(=O)N[C@]1(C)CCC/C=C\CCC[C@@](C)(C(=O)N[C@@H](CC(C)C)C(=O)N[C@@H](CC(C)C)C(=O)N[C@@H](CCC(N)=O)C(=O)N[C@@H](CCC(=O)O)C(=O)N[C@@H](CCCNC(=N)N)C(=O)N[C@@H](CCC(=O)O)C(=O)N[C@@H](CC(C)C)C(=O)N[C@H](C(=O)N[C@@H](CCC(=O)O)C(N)=O)C(C)C)NC(=O)[C@H](CCCNC(=N)N)NC(=O)[C@H](CC(C)C)NC1=O)C(C)C | 109% | 95.3% | 119% | 105% | 100% | 104% | 102% | 105% | 105% | 111%
6 | O=C(CCC(C(=O)c1ccccc1)c1ccccc1)c1ccccc1 (stereo not given) | 45.8% | 34.1% | 79.9% | 89.8% | 90.4% | 55.5% | 82.5% | 63% | 91.9% | 80.5%
7 | O=c1oc2c(cc1-c1ccc(F)cc1)C(O)Oc1ccccc1-2 (stereo not given) | 63.4% | 66.8% | 63.4% | 95.9% | 67.4% | 92.9% | 34.8% | 44.5% | 77.8% | 88.6%
8 | CN1C(C(=O)Nc2ccccn2)=C(O)c2sc(Cl)cc2S1(=O)=O | 112% | 103% | 89.5% | 104% | 95.4% | 87.9% | 102% | 92.4% | 96% | 102%
9 | c1ccc(/C(=N\Nc2ccc3ccccc3n2)c2ccccn2)cc1 | 25.7% | 26.2% | -9.74% (active) | 26.1% | 7.94% (active) | 19.4% | -51.3% (active) | -49.5% (active) | -13.5% (active) | 20.5%
10 | CN1CCN(c2cc3c(cc2F)c(=O)c(C(=O)O)cn3-c2ccc(F)cc2)CC1 | 99.2% | 91.2% | 55.2% | 98.2% | 106% | 90.4% | 95.5% | 90.2% | 84.7% | 105%
11 | CCc1ccc(-c2ccc(-n3nc(C)c4c(N)nc(Cc5ccccc5)nc43)cc2)cc1 | 60.6% | 78.8% | 65% | 66.3% | 68% | 54.7% | 95.5% | 73.1% | 51.1% | 92.4%
12 | Oc1ccc(-c2[nH]c3ccccc3c2-c2nc3ccccc3o2)cc1 | 25.4% | 27.8% | 52.3% | 89.6% | 60.9% | 57.4% | 43.4% | 59.6% | 34.6% | 58%
13 | COc1ccc2nc3cc(Cl)ccc3c(NCCCNCCO)c2c1 | 13.6% | -66.3% (active) | -36.4% (active) | 4.9% (active) | -45.2% (active) | -30.6% (active) | 14.3% | -64.2% (active) | -59.7% (active) | -49% (active)
14 | CC(C)(C)OC(=O)N1CCc2c(sc3ncnc(N/N=C/c4ccc(Br)cc4)c23)C1 | 28.1% | 33.8% | 61.8% | 69.5% | 67.3% | 44% | 24% | 42.2% | 54.8% | 63.2%
15 | COc1cc(C(=O)n2nc(-c3cc(OC)c(OC)c(OC)c3)nc2N)cc(OC)c1OC | 100% | 82.7% | 81.9% | 102% | 97.3% | 95.7% | 94.5% | 102% | 95.8% | 97%
16 | CCNCC(=O)Nc1ccc(C(=O)OCC)cc1 | 104% | 90.7% | 86.6% | 109% | 97.7% | 98.3% | 108% | 99.2% | 95% | 103%
17 | COC(=O)c1cc2oc(/C=C3/SC(=S)N(N)C3=O)cc2n1Cc1ccccc1 | 47% | 63% | 29.3% | 84.5% | 45.3% | -3.5% (active) | 45.4% | 50.6% | 34.6% | -71.4% (active)
18 | CNC(=O)c1cn(C2CC2)c2cc(N3CCN(C(=O)c4cc(OC)c(OC)c(OC)c4)CC3)c(F)cc2c1=O | 100% | 99.2% | 96% | 96.4% | 96.3% | 89.9% | 98.3% | 96.5% | 94.7% | 105%
19 | CSc1nc(S(C)(=O)=O)nc2[nH]c(=O)[nH]c12 | 94.9% | 99.5% | 97% | 99.8% | 105% | 106% | 103% | 98.9% | 108% | 126%
20 | CS(=O)(=O)c1nccc(-c2c(-c3cccc(O)c3)nc3sccn23)n1 | 101% | 91.7% | 70.4% | 103% | 91.9% | 96.8% | 86% | 85.9% | 91.5% | 94%
21 | CC(=O)C1N=NCC1c1ccccc1 (stereo not given) | 96.9% | 105% | 92.1% | 99.9% | 110% | 95.5% | 98.4% | 83.8% | 103% | 112%
22 | CN1CCN(CCCn2c(=O)c3sc4ncccc4c3n3nnc(-c4ccccc4)c23)CC1 | 7.72% (active) | -54.1% (active) | -24.7% (active) | 23.3% | -81.8% (active) | 46.5% | -96.3% (active) | -88% (active) | -90.8% (active) | -92.6% (active)
23 | COC(=O)C1(O)NC(=C(C#N)C#N)C(C#N)=C1C(=O)c1ccc(OC)c(OC)c1 (stereo not given) | 105% | 99.6% | 94.5% | 97.1% | 92.5% | 76.9% | 101% | 99.3% | 99.4% | 120%
24 | COc1ccc(-c2cc(-c3ccc(Cl)cc3)nc(SCCCC(=O)NO)n2)cc1OC | -4% (active) | 6.66% (active) | 2.56% (active) | 14.8% | 12.4% | -5.41% (active) | -55.9% (active) | -60.1% (active) | -64.8% (active) | 20.5%
25 | N#CCc1csc(Cc2ccccc2)n1 | 109% | 98% | 101% | 101% | 103% | 109% | 102% | 103% | 95.9% | 108%

From PubChem BioAssay (NCI)
